Most compounds without a hit are left out; they make up all but 4.8% or so of the library.
ALR inh = human ALR oxidase inhibition via reduced H2O2; purified ALR, DTT oxidation, H2O2 HRP-luminol luminescence; inhibition, % (concentration not given with the values); 3.8% of 290,000 active; AID 485317; P55789;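 active = mean replicate inhibition above about 79%, with every replicate also reaching it, limit read from the data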
Target sequence (P55789 whole entry, looked up): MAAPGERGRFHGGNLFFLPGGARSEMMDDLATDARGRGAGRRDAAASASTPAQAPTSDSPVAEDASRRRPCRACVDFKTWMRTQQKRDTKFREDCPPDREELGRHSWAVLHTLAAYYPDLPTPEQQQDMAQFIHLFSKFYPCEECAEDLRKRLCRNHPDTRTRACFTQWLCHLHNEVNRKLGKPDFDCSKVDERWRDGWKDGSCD
SUMO Mot1 rescue = SUMOylation pathway inhibition by Mot1-301 growth rescue; S. cerevisiae Mot1-301 growth rescue, ATP luminescence, 38.5C; percent above DMSO median, 100 means doubled; growth rescue, % at 18.8 µM; 1% of 320,000 active;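 active = every valid replicate shows activation above 250% relative to neutral control wells; inactive = the rest, any valid replicate at or below 250%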;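 also: OY570 slx delta 5 strain wells were the positive control but not used for scaling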
AI-2 QS mod = modulators of Vibrio harveyi AI-2 quorum sensing system | activity change, % at 7.5 µM | AID 2094 | 0.4% of 300,000 active | Vibrio harveyi JMH597 AI-2 luminescence/OD600 ratio, 9 h; active compounds read low; strain lacks LuxN and CqsS sensors; 0 = neutral-control median; in the data active = activity change below about -75%, passing the limit was not always enough;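 also: luminescence divided by OD600 gain over 9 h not by final OD600 alone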
HIF activator = HIF pathway transcriptional activation; 0.32% of 300,000 active; AID 1910; U2OS HRE-luciferase reporter, luminescence; normalized: DMSO 0%, desferrioxamine 100%; activation, % at 7.5 µM (by protocol);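 active = mean activation of at least 10% of the iron chelator positive control signal, with at least half of replicates also reaching 10%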
* marks the source's active call; other numbers are inactive results.

Screening COc1ccccc1[C@]1(C)ON(c2ccccc2C(F)(F)F)C1=O returned ALR inh -6 and SUMO Mot1 rescue 296*.
`Cc1cc(NC(=O)CSc2nc(-c3cccs3)nc3ccccc23)no1` gave ALR inh -14 and SUMO Mot1 rescue 15.
O=C(CCl)NC(=O)NC12CC3CC(CC(C3)C1)C2 was read as ALR inh 86*, SUMO Mot1 rescue 104, AI-2 QS mod 15 and HIF activator -1.
`COc1ccc(CCC(=O)OC(C)C(=O)c2ccc(C)cc2)cc1` (stereo unspecified) gave ALR inh 2, SUMO Mot1 rescue 10, AI-2 QS mod -1 and HIF activator -1.
Screening CCN(CC)c1ccc(NC(=O)CN2CCN(c3ccc(F)cc3)CC2)cc1 returned ALR inh 79*, SUMO Mot1 rescue 23, AI-2 QS mod -1 and HIF activator 0.
For COc1ccc(CCNC(=O)C2CCN(S(=O)(=O)c3ccc(F)cc3)CC2)cc1 the results were SUMO Mot1 rescue -15, AI-2 QS mod 29 and HIF activator -2.
COCCn1c(=S)[nH]c2cc(C(=O)NCC3CCCO3)ccc2c1=O (stereo unspecified) was read as ALR inh 98*, SUMO Mot1 rescue 6, AI-2 QS mod 30 and HIF activator -1.
Screening COc1ccc(/C=C2\CCCC(C(=O)C(F)(F)F)=C2O)cc1 returned ALR inh 20, SUMO Mot1 rescue -4, AI-2 QS mod 37 and HIF activator 0.
Screening CCOC(=O)C1CCN(Cc2c(F)cccc2Cl)CC1 returned ALR inh 98*, SUMO Mot1 rescue -5, AI-2 QS mod 12 and HIF activator 0.
N#CCCN(C(=O)CN1CCN(S(=O)(=O)c2ccc(Cl)s2)CC1)c1ccc(F)cc1 was read as ALR inh -6 and SUMO Mot1 rescue -7.
CCOC(=O)c1c(NC(=O)c2nn(CC)cc2Br)sc(C)c1C was read as ALR inh -5, SUMO Mot1 rescue 14 and AI-2 QS mod 8.
For Cc1ccc(C(=O)N2CCNC(=O)C2CC(=O)Nc2ccccc2)cc1 (stereo unspecified) the results were ALR inh 5, SUMO Mot1 rescue -11, AI-2 QS mod 15 and HIF activator 0.
Screening COc1cccc(-c2nc(CS(=O)(=O)CC(=O)NC3CC3)c(C)o2)c1 returned ALR inh -8, SUMO Mot1 rescue -5, AI-2 QS mod 10 and HIF activator -1.
CN(C)c1ccc(/C=C/C(=O)c2ccc3c(c2)OCO3)cc1 was read as ALR inh 99* and SUMO Mot1 rescue 72.
For CC(=O)NCc1ccc(S(=O)(=O)N/N=C/c2ccc(Br)cc2)cc1 the results were ALR inh 7, SUMO Mot1 rescue -4, AI-2 QS mod -40 and HIF activator 0.
For CC12CCC(C(=O)N3CCN(c4ccccc4)CC3)(CC1=O)C2(C)C (stereo unspecified) the results were ALR inh 99*, AI-2 QS mod 1 and HIF activator 0.
`CCCCCOCC1CC(C/C(C)=N/Nc2nc(-c3ccccc3)cs2)C(=O)O1` (stereo unspecified) gave ALR inh 96*, SUMO Mot1 rescue 247, AI-2 QS mod 37 and HIF activator 0.
O=C(OCC(=O)N1CCN(Cc2ccccc2)CC1)c1cc(Cl)ccc1[N+](=O)[O-] was read as ALR inh -11 and SUMO Mot1 rescue 10.
`Oc1ccc(-c2nc(-c3ccc(O)c(O)c3)cs2)cc1` gave ALR inh 99*, SUMO Mot1 rescue 70, AI-2 QS mod 39 and HIF activator 0.
For Cc1cc(NC(=O)CSc2ccc3ccccc3c2)no1 the results were ALR inh 99*, SUMO Mot1 rescue -7, AI-2 QS mod 6 and HIF activator 0.
CCc1nnc(NC(=O)CSc2nc3[nH]c(=O)cc(O)c3s2)s1 was read as ALR inh 99* and SUMO Mot1 rescue -16.
Screening O=C(CCSc1ccccc1)Nc1ccc(S(=O)(=O)Nc2ncccn2)cc1 returned ALR inh 0, SUMO Mot1 rescue -2, AI-2 QS mod -79* and HIF activator 0.
Screening Nc1ccc(C(=O)N2CCN(S(=O)(=O)c3ccc4c(c3)OCCCO4)CC2)cc1[N+](=O)[O-] returned ALR inh -22 and SUMO Mot1 rescue -15.
COc1cc(/C=N\N=C2/SC(CC(=O)O)C(=O)N2c2ccc(O)cc2)ccc1O (stereo unspecified) was read as ALR inh 99*, SUMO Mot1 rescue 0, AI-2 QS mod 9 and HIF activator 0.
